# Source: PubChem BioAssay (NCI)
# This is part of a sample that, as a whole, favours compounds with a hit. Of some 83,000 tested, about 20% had one in any assay.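 Results are percent growth after 48 hours of single-concentration exposure. 100 means growth as in untreated cells, lower positive values show inhibition; negative values down to -100 show cell death.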 A number with no mark means an inactive call. The source made the active and inactive calls. How the source made its calls: active means growth percent below 10; inactive means the rest.
# System: OVCAR-8 ovarian
# Assay: NCI-60 one-dose screen, 48 h (100 = growth as untreated, 0 = no growth, -100 = all killed)
# Settings: 10 µM unless noted
row,Structure (SMILES),growth
1,COc1ccc(-c2cn(-c3cccc(C(=O)/C=C/c4ccc(O)c(OC)c4)c3)c(=O)[nH]2)cc1,11.7%
2,Cc1ccccc1N1C(c2ccccc2)=NNC12C=CC(=O)c1c(O)cccc12 (centres undefined),60.1%
3,COc1cc(Nc2ccnc3ccc(Br)cc23)cc(OC)c1OC,36.6%
4,CN1CCN(Cc2ccc(NC(=O)c3cncc(C#Cc4ccc(N)nc4)c3)cc2C(F)(F)F)CC1,20.1%
5,COc1ccc(Sc2[nH]c(C=O)c3ccccc23)cc1,69.3%
6,COCCOCCOCc1n(Cc2ccc3ccccc3n2)c2ccccc2[n+]1Cc1ccc2ccccc2c1,9.25% (active)
7,COc1ccc(C2C3CCc4ccccc4C3=NN2C(=O)c2cc(OC)c(OC)c(OC)c2)cc1O (centres undefined),99.4%
8,O=c1[nH]cnc2nc[nH]c12,76.9%
9,CC(=O)O[C@H]1[C@H](CC#CC#CC[C@@H]2C[C@]3(C)[C@H]4CC=C5[C@H]6[C@@H](C)[C@H](C)CC[C@]6(C(=O)NCCN(CCN)CCN)CC[C@@]5(C)[C@]4(C)CC[C@H]3C(C)(C)[C@H]2OC(C)=O)C[C@]2(C)[C@H]3CC=C4[C@H]5[C@@H](C)[C@H](C)CC[C@]5(C(=O)NCCN(CCN)CCN)CC[C@@]4(C)[C@]3(C)CC[C@H]2C1(C)C,3.13% (active)
10,Fc1ccc2nc(-c3ccc(-c4noc(-c5ccc(Cl)cc5)n4)cc3)[nH]c2c1,108%
11,CCNS(=O)(=O)c1ccc(C)cc1,100%
12,OC(c1cc(-c2ccc(C(F)(F)F)cc2)nc(-c2ccc(C(F)(F)F)cc2)c1)C1CCCCN1 (centres undefined),-64.5% (active)
13,CC1(C)C(N(O)C(=O)Nc2ccc(Cl)cc2)N(c2ccc(Cl)cc2)C(=O)N1CC(=O)N/N=C/C=C/c1ccc([N+](=O)[O-])o1 (centres undefined),3.32% (active)
14,Cc1cc(N=Nc2ccc(-c3ccc(N=Nc4ccc(O)c(C(=O)O)c4)cc3)cc2)c(N)c(N=Nc2ccc(C(=O)O)cc2)c1N,90.8%
15,NC(N)=N/N=C\c1cccc(OCc2ccccc2)c1,89.3%
16,CNC(=O)c1ccccc1Sc1ccc2c(/C=C/c3ccccn3)n[nH]c2c1,28.4%
17,CC(=O)c1c(C)nc(-c2cc(C)cc(Cl)c2)nc1-c1cccc(Oc2ccccc2)c1,91.8%
18,CCN(CC)Cc1cc(Nc2nc(NC3CCC(N(C)C)CC3)c3ccccc3n2)ccc1OC (centres undefined),63.8%
19,Cc1nc2c(-c3cnc(N)nc3)nc(N3CCOCC3)nc2n1C(C)C,-8.95% (active)
20,C[C@@H]1C[C@H](N)C[C@H](c2ccncc2NC(=O)c2ccc(F)c(-c3c(F)cccc3F)n2)C1,62.6%

row,Structure (SMILES),growth
1,Nc1nonc1-c1nc2ccccc2n1Cc1ccc(F)cc1,76.7%
2,C=CC[C@]1(O)CC[C@H]2[C@@H]3CCc4cc(O)ccc4[C@H]3CC[C@@]21C,94.9%
3,[Ag].[Ag].[NH-]S(=O)(=O)c1ccc(N=Nc2cc(N=Nc3ccc(S([NH-])(=O)=O)cc3)c3c(NC(=O)C(Cl)Cl)cccc3c2OC(=O)C(Cl)Cl)cc1.[c-]1nccs1.[c-]1nccs1,68.3%
4,CCCCCCCCCCCCCCC(C(=O)OCC)C(=O)OCC,103%
5,CN(C)c1ccc(C(c2ccccc2)c2ccc(N(C)C)cc2)cc1,90.9%
6,Cc1n(Cc2ccc3ccccc3n2)cc[n+]1Cc1ccc2ccccc2c1,11.9%
7,FC(F)(F)c1ccc(/C=N/Nc2nnc3n2N=C(c2ccc(Cl)cc2)CS3)cc1,19.9%
8,CS(=O)(=O)Nc1cc(-c2cc3ncc(C#N)c(Nc4ccc(Oc5ccccc5)c(Cl)c4)c3s2)cnc1Cl,50.6%
9,Cc1cc(C)c2c(n1)sc1c(Nc3ccc(O)cc3)ncnc12,10.8%
10,c1ccc(C2=Nc3ccccc3SC2)cc1,101%
11,COc1cc2c(cc1OCCCOc1cc3c(cc1OC)C(=O)N1CCC[C@H]1C=N3)C=CC(C)(C)O2,89.2%
12,O=[N+]([O-])c1cccc(N=C(Nc2cccc([N+](=O)[O-])c2)c2ccccc2)c1,93.4%
13,C=CCn1c(C)nc2cc(Nc3nc(N4CCOCC4)nc4nc[nH]c34)ccc21,87.3%
14,C=C1NC(=O)C(C(C)CC)NC(=O)C2CSCC(NC(=O)CCC(=O)O)C(=O)NC(Cc3ccccc3)C(=O)NC(C)C(=O)NC(CC(C)CC)C(=O)NC(C(=O)NC(Cc3ccccc3)C(=O)N3CCCC3C(=O)N2)C(C)OC(=O)C(CO)NC(=O)C(C(O)COC)N(C)C(=O)C(C(C)C)NC(=O)C(CC(C)CC)NC1=O (centres undefined),12.9% [6 µM]
15,COc1ccc(-c2nc(-c3cc(OC)cc(OC)c3)[nH]c2-c2ccc(OC)cc2)cc1,58.1%
16,N#Cc1nc(-c2cccc(Br)c2)cc(-c2ccc(Nc3nc(N4CCCCC4)nc(N4CCCCC4)n3)cc2)c1N,12.2%
17,NC(N)=N/N=C\c1ccc(OCc2ccccc2)cc1,89.1%
18,CCN(CC)CCC(CNc1ccnc2cc(Cl)ccc12)c1ccc(O)cc1 (centres undefined),92.2%
19,COS(=O)(=O)CCN(CCOS(C)(=O)=O)S(C)(=O)=O,94.9%
